FMDV inh: foot and mouth disease virus antiviral activity | FMDV antiviral cell-based qHTS | Potency, µM (titrated, usually from 57.9 µM), hits mostly inhibitors | 1.2% of 410,000 active; calls by dose curve; tested in HEK293T cells; further: read-out not given here; nearly all actives have a fitted effect of over 45% in size
VACV Venus inh: inhibitors of vaccinia virus (Venus reporter); Vaccinia virus Venus reporter expression, fluorescence; Potency, µM (top dose mostly 36.5 µM), actives largely listed as inhibitors; 0.46% of 330,000 active; calls by dose curve; tested in A549 cells; further: nearly all actives have a fitted effect of over 30% in size
LASV entry inh: Lassa virus entry inhibition. Lassa virus pseudotype entry inhibition, cell reporter. Potency, µM (doses to about 37.9 µM), actives largely listed as inhibitors. 1.2% of 300,000 active. AID 540256; calls by dose curve; tested in HEK293 cells; further: nearly all actives have a fitted effect of over 50% in size
HCMV inh: blocks human cytomegalovirus replication | activity change, negative = inhibition, % at 57.5 µM | 4.5% of 410,000 active | HFF cells, HCMV-luciferase reporter, 72 h; active compounds read low; in the data active means activity change below about -60%; inconclusive means no clear call, values can overlap the other calls; inactive means above about -39%
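Screen run at 2 compound doses on HFFs infected with reporter HCMV, MOI 1 PFU/cell. Luciferase activity from cell lysates at 72 h post infection gave inhibition relative to buffer-only and Salinomycin wells.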
VACV mCherry inh: vaccinia inhibition (mCherry reporter); Potency, µM (titrated, usually from 36.5 µM), actives largely listed as inhibitors; Vaccinia virus mCherry reporter infection, fluorescence; 0.63% of 310,000 active; calls by dose curve; tested in A549 cells; further: nearly all actives have a fitted effect of over 35% in size
Marburg entry inh: inhibitors of Marburg virus binding or cell entry | AID 540276 | Marburg virus pseudotyped entry inhibition, cell reporter | 1.8% of 300,000 active | Potency, µM (top dose mostly 37.8 µM), usual class: inhibitors; calls by dose curve; tested in HEK293 cells
Hits are given with their value; [ ] = dose if it differs, or a comment. Sampled rows, rich in hits. Any-hit rate of the full collection: about 6.5%.

What do the screens show for `CC(C)C[C@@H](CN1CCC[C@@H]1CN1C(=S)NC[C@@H]1Cc1ccc(O)cc1)N1C[C@H](Cc2ccc(O)cc2)N(CC2CCCCCC2)C1=S`?
FMDV inh: inconclusive; VACV Venus inh: inconclusive; HCMV inh: -100; VACV mCherry inh: inconclusive

Results for COC(=O)C1=C(c2ccccc2OCc2ccccc2)C[C@@H]2CC[C@H]1N2C(=O)NCCOc1ccccc1Cl ?
FMDV inh: inactive; VACV Venus inh: inconclusive; HCMV inh: -73; VACV mCherry inh: inactive; Marburg entry inh: inactive

How did O=C(c1cccc(Cl)c1)c1nn(-c2ccccc2)c(=O)cc1C(F)(F)F do in these assays?
FMDV inh: inconclusive; VACV Venus inh: inactive; LASV entry inh: inactive; HCMV inh: -72; Marburg entry inh: inactive

Results for O=C(NC1CCCC1)c1cccc(NC(=O)c2ccco2)c1 ?
FMDV inh: inactive; LASV entry inh: inactive; HCMV inh: -107; Marburg entry inh: inactive

What do the screens show for `Cc1ccc(S(=O)(=O)CCC(=O)Nc2nnc(-c3ccco3)o2)cc1`?
FMDV inh: inactive; VACV Venus inh: inconclusive; LASV entry inh: inactive; HCMV inh: inactive; VACV mCherry inh: inconclusive; Marburg entry inh: inconclusive

Results for Cc1c(C(=O)NCCC2CCCN2C)cnn1-c1nccc(-c2ccccc2F)n1 (configuration not stated) ?
FMDV inh: inactive; VACV Venus inh: inactive; VACV mCherry inh: inactive

Results for COc1ccc(NC(=O)c2c(C)oc3ccc(O)c(CN4CCCCCC4)c23)cc1Cl ?
FMDV inh: inactive; VACV Venus inh: inactive; LASV entry inh: inconclusive; HCMV inh: -94; VACV mCherry inh: inconclusive; Marburg entry inh: 4.5µM

What do the screens show for `CC(=O)Nc1ccc(NC(=O)COC(=O)c2c3c(nc4ccccc24)CCN(Cc2ccccc2)C3)cc1`?
FMDV inh: inconclusive; VACV Venus inh: inactive; LASV entry inh: inconclusive; HCMV inh: inactive; VACV mCherry inh: inconclusive; Marburg entry inh: inconclusive

How did O=C(Cn1cc(S(=O)(=O)N2CCCC2)c(S(=O)(=O)N2CCCC2)c1)Nc1ccccc1 do in these assays?
FMDV inh: inactive; VACV Venus inh: inactive; LASV entry inh: inactive; HCMV inh: inactive; VACV mCherry inh: inactive

How did Cc1c(C(=O)N2CCOCC2)sc2ncn(CC(=O)N3CCC(C)CC3)c(=O)c12 do in these assays?
FMDV inh: inactive; VACV Venus inh: inactive; LASV entry inh: inactive; VACV mCherry inh: inactive; Marburg entry inh: inactive

Results for O=C(Nc1nc(-c2ccccn2)cs1)c1ccc(Cl)s1 ?
FMDV inh: inactive; VACV Venus inh: inconclusive; HCMV inh: -96; VACV mCherry inh: 3.2µM

How did O=C(NCc1ccccc1)C1CCN(c2ncnc3c2nc2n3CCCCC2)CC1 do in these assays?
FMDV inh: inactive; VACV Venus inh: inactive; LASV entry inh: inactive; HCMV inh: inactive; VACV mCherry inh: inactive

How did C=CCN1C(=O)c2ccc(C(=O)N3CCN(S(=O)(=O)c4cccc(Cl)c4)CC3)cc2C1=O do in these assays?
FMDV inh: inactive; VACV Venus inh: inactive; LASV entry inh: inactive; HCMV inh: -76; VACV mCherry inh: inactive; Marburg entry inh: inactive

How did Cc1cccc(-n2c(O)c(C=Nc3ccccc3O)c3ccccc3c2=O)n1 do in these assays?
FMDV inh: inactive; VACV Venus inh: inactive; LASV entry inh: inactive; HCMV inh: -64; VACV mCherry inh: inactive; Marburg entry inh: inconclusive

How did CN(C(=O)COC(=O)c1nc(Cl)c(Cl)c(Cl)c1Cl)C1CCS(=O)(=O)C1 (configuration not stated) do in these assays?
FMDV inh: 16µM; VACV Venus inh: inactive; LASV entry inh: 5.6µM; HCMV inh: -99; VACV mCherry inh: inactive; Marburg entry inh: inconclusive

Results for COc1cc(C(=O)OCc2cc(=O)oc3c(C)c(C)ccc23)ccc1OC(F)F ?
FMDV inh: inactive; VACV Venus inh: inactive; LASV entry inh: inconclusive; HCMV inh: -65; VACV mCherry inh: inactive; Marburg entry inh: inactive

How did Cc1nn(CC(=O)O)c(C)c1C do in these assays?
FMDV inh: inconclusive; LASV entry inh: inactive; HCMV inh: -90; Marburg entry inh: inactive

What do the screens show for `COC(=O)[C@]1(Sc2ccc(OC)cc2)CC(=O)N[C@@H]1c1ccc(OC(C)C)c(OC)c1`?
HCMV inh: inactive

How did CC(C)CCNC(=O)c1cccc(Nc2nc3ccccc3n3nnnc23)c1 do in these assays?
FMDV inh: inactive; VACV Venus inh: inconclusive; LASV entry inh: inactive; HCMV inh: -81.4; VACV mCherry inh: inconclusive; Marburg entry inh: inactive

How did COc1cc(Cl)c(C)cc1NC(=O)CCc1c(C)nc2c3cccnc3nn2c1C do in these assays?
FMDV inh: inactive; VACV Venus inh: inactive; LASV entry inh: inactive; HCMV inh: inactive; VACV mCherry inh: inactive; Marburg entry inh: inactive
